Screens deposited in PubChem by several laboratories.
EBV gp42 inh – blocks Epstein-Barr virus glycoprotein 42 binding; Q1HVG2; 220,000 tested, 0.42% active; inhibition, % (tested at 21.74 µM); Fluorescence polarization binding assay, mP read-out; in the data active = inhibition above about 50%
MCL1 BIM primary – disrupts human MCL1 binding to BIM-BH3 peptide | Q07820 | GST-MCL1 / FITC-Bim-BH3 fluorescence polarization | inhibition, % at 10.9 µM | 320,000 tested, 0.68% active;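 active = inhibition above the mean inhibition of all tested compounds plus 3 SD, set per campaign, cut at about 40% in these data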;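 also: higher means more loss of mP so more displacement of Bim peptide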
GLD-1 RNA inh – GLD-1-TGE RNA interaction inhibition (C. elegans); Q17339; AID 2280; purified GLD-1 + fluorescein TGE RNA, fluorescence polarization; 320,000 tested, 0.44% active; inhibition, % at 5.96 µM;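 active = percent inhibition above a per-plate cutoff, the plate mean of test compounds plus 3 SD, cut at about 30% in these data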
Target sequence (Q17339 whole entry, looked up): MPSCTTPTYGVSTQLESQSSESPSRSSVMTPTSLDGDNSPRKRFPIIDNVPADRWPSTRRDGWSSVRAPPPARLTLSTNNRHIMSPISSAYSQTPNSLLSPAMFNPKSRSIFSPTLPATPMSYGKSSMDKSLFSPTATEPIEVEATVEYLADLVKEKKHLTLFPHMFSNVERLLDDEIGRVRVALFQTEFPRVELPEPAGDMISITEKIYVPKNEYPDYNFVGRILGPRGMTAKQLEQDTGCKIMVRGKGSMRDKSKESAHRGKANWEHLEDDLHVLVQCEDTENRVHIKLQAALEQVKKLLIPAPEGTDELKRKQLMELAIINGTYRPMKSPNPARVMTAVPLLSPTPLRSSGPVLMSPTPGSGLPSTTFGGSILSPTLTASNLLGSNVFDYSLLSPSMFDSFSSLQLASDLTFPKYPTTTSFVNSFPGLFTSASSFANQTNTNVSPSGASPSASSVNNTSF
MEX-5 binding – C. elegans MEX-5 TCR-2 RNA binding activity | activity score (negative = inhibition of binding), % at 10 µM | 300,000 tested, 0.38% active | AID 1832 | MEX-5/FITC-TCR2 RNA binding, fluorescence polarization; active compounds read low | Q9XUB2;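 active = inhibition past about -25% in most replicates, and total fluorescence under double the plate's negative control median, limit read from the data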
BCLXL inh – inhibitors of human Bcl-xL; Q07817; GST-Bcl-xL / FITC-Bim BH3 peptide fluorescence polarization; inhibition, % at 10.9 µM; 320,000 tested, 0.7% active; AID 2129;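 active = inhibition above the mean of all tested compounds plus 3 SD, cutoff set per campaign, cut at about 30% in these data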;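 also: inhibitors lower millipolarization by displacing the labeled peptide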
Hits are given with their value; - = inactive; ? = inconclusive; . = no result given. Only some compounds are listed: those with a hit (about 1.3% of all), similar ones and a draw of the others.

SMILES	EBV gp42 inh	MCL1 BIM primary	GLD-1 RNA inh	MEX-5 binding	BCLXL inh
COc1ccc(Cl)cc1C(=O)NNC1CC(=O)N(Cc2ccc(Cl)cc2)C1=O (stereo unspecified)	-	-	-	-	-
CC(=O)[C@H]1[C@H](c2cccc(Cl)c2)C(C#N)(C#N)[C@@H]2c3ccccc3C=CN21	-	-	33.6	-	31.3
CCCc1nc(SCC(=O)N2CCC(C)CC2)c2c(=O)n(C)c(=O)n(C)c2n1	-	-	-	.	-
Cc1ccc(S(=O)(=O)/C(C#N)=C/c2c(N3CCN(C)CC3)nc3c(C)cccn3c2=O)cc1	-	-	-	-	39.7
O=C(OC[C@H]1O[C@@H](OC(=O)c2cc(O)c(O)c(OC(=O)c3cc(O)c(O)c(O)c3)c2)[C@H](OC(=O)c2cc(O)c(O)c(OC(=O)c3cc(O)c(O)c(O)c3)c2)[C@@H](OC(=O)c2cc(O)c(O)c(OC(=O)c3cc(O)c(O)c(O)c3)c2)[C@@H]1OC(=O)c1cc(O)c(O)c(OC(=O)c2cc(O)c(O)c(O)c2)c1)c1cc(O)c(O)c(OC(=O)c2cc(O)c(O)c(O)c2)c1	.	75.7	90.3	.	54.6
CCOC(=O)c1ccc2c(c1)N(C)C(=O)c1ccccc1S2	.	-	-	-	-
O=C(c1cc(-c2ccc(Cl)cc2)on1)N1CCCCCC1	.	-	34	-	-
COc1c(O)cccc1[C@@H](O)C1CCN(CCc2ccc(F)cc2)CC1	.	-	58.3	-28.8	40.8
Cn1c(N)c(C(=O)COC(=O)c2cc(-c3ccco3)nc3ccccc23)c(=O)n(Cc2ccccc2)c1=O	-	42.6	-	-	-
CCCn1c(N)c(NCCN2CCOCC2)c(=O)[nH]c1=O	-	-	-	-31	33
O=[N+]([O-])c1ccccc1/C=C/C=N/n1c(-c2ccc(Cl)cc2)n[nH]c1=S	86	-	-	-	-
CCOc1ccc(OCCC(=O)OC(C)C(=O)Nc2ccc(C(C)=O)cc2)cc1 (stereo unspecified)	.	-	-	-	-
Cc1cc(O)c(C(C)C)cc1N=C1CSC(=O)N1	-	-	-	?	40
CCOC(=O)C(C)On1c(-c2ccccc2)nc2ccc([N+](=O)[O-])cc21 (stereo unspecified)	-	-	-	-	-
O=C(NNC(=O)c1cc(-c2ccco2)nc2ccccc12)c1ccccc1	-	-	-	-	35
Cc1cc(C)c(C)c(S(=O)(=O)NCc2ccc(C(=O)N3CCN(C)CC3)cc2)c1C	.	-	-	-	-
COc1ccc(N=C2S/C(=C\c3ccc(OCC(=O)O)cc3)C(=O)N2CCc2c[nH]c3ccccc23)cc1	84.4	.	.	-	.
Cc1c(N=Nc2c(-c3ccc([N+](=O)[O-])cc3)[nH]n(C(N)=S)c2=O)cccc1[N+](=O)[O-]	109	.	.	.	.
COc1ccc(CNC(=O)CC2C[C@H](C(=O)N3CCOCC3)[C@@]3(C)c4[nH]c5ccccc5c4CCN3C2=O)cc1OC (stereo partly specified)	.	.	-	.	.
COC(=O)c1ccc(CNC(=O)COC(=O)c2ccc(N(C)C)cc2)cc1	-	-	-	-	-
COC(=O)C1(CCSC)NC(c2ccccc2F)C2C(=O)N(c3ccc4c(c3)OCCO4)C(=O)C21 (stereo unspecified)	-	-	-	-	-
COC(=O)CC1=C(C(=O)OC)C(c2cccc(OCC(N)=O)c2)C(C#N)=C(N)O1 (stereo unspecified)	-	-	-	-	32.0
O=C(OC(C(=O)Nc1ccc(Cl)cc1C(F)(F)F)c1ccccc1)C1=COCCO1 (stereo unspecified)	-	-	-	.	-
O=C(Nc1ccc(-n2cnnn2)cc1)C1CCC1	89	-	-	-	-
CCN1CCN(c2nc3c(C)cccn3c(=O)c2/C=C(\C#N)S(=O)(=O)c2ccc(Cl)cc2)CC1	-	-	-	-	-
SMILES	EBV gp42 inh	MCL1 BIM primary	GLD-1 RNA inh	MEX-5 binding	BCLXL inh
CCOC(=O)C1CCCN(C/C=C/c2ccccc2)C1 (stereo unspecified)	.	.	.	-	.
Cc1ccc(O)c(NC(=O)C2CCCN2C(=O)OCc2ccccc2)c1 (stereo unspecified)	.	-	-	-	-
CC(OC(=O)CNC(=O)c1cccs1)C(=O)Nc1ccc(S(N)(=O)=O)cc1 (stereo unspecified)	.	-	-	-	-
CC(=O)N(C)c1ccc(C(O)(C(F)(F)F)C(F)(F)F)cc1	-	-	-	-	-
COc1cc(OC)c2c(O)c3c(c(-c4c5c(c(O)c6c(OC)cc(OC)cc46)CO[C@@H](C)[C@H]5O)c2c1)[C@H](O)[C@H](C)OC3	-	56	-	?	-
Cc1ccc(C(=O)/C=C/Nc2cccc(O)c2)cc1	-	40	-	-	40
CCOc1cc(/C=N/NC(=O)C2CCCC2)ccc1OC(C)C	.	-	-	-	-
CCCCN1C2=C(C(=O)CCC2)C(c2ccc(Cl)c(Cl)c2)C2=C1c1ccccc1C2=O (stereo unspecified)	-	43.1	-	-	43.5
CCCSc1nnc2nc3c(nn12)c1ccccc1n3C	-	-	-	-35	-
O=C(c1ccccc1)c1ccc2nc(-c3ccco3)c(-c3ccco3)nc2c1	-	-	-	-	32
O=C(O)c1cc(-c2ccco2)nc2cc3ccccc3cc12	-	-	-	-	35
